Assay results published in PubChem BioAssay (EPA / NIEHS).
Inconclusive results are not listed. The source made the active and inactive calls. Rule for the calls: active = hit-call score of the fitted dose curve at least 0.9, where 1 is the maximum; inconclusive = response in the unintended direction; inactive = score below 0.9.

These compounds were tested on xenobiotic metabolism (CYP1A2), CYP1A2 (gene 1544) (assay: CLD_CYP1A2_24hr: CellzDirect (CLD) Gene Expression Assay for xenobiotic metabolism (CYP1A2) at 24 hours (AID 2283683)).
Procedure: CLD_24hr is a cell-based, multiplexed-readout assay that uses hepatocyte, a human liver primary cell, with measurements taken at 24 hours after chemical dosing in a 96-well plate.CLD_CYP1A2_24hr is one of 16 assay component(s) measured or calculated from the CLD_24hr assay. It is designed to make measurements of mRNA induction, a form of inducible reporter, as detected with chemiluminescence signals by Quantitative Nuclease Protection Assay (qNPA) technology.Data from the assay component CLD_CYP1A2_24hr was analyzed at the endpoint, CLD_CYP1A2_24hr, in the positive analysis fitting direction relative to DMSO as the negative control and baseline of activity. Using a type of inducible reporter, gain-of-signal activity can be used to understand changes in the reporter gene as they relate to the gene CYP1A2. Furthermore, this assay endpoint can be referred to as a primary readout. To generalize the intended target to other relatable targets, this assay endpoint is annotated to the cyp intended target family, where subfamily is xenobiotic metabolism.
Human hepatocyte cultures were treated daily for two consecutive days with fresh dosing solutions containing appropriate concentrations of the 320 ToxCast chemicals (chemical identities were blinded to CellzDirect and other ToxCast collaborators), vehicle control (0.2% DMSO), and positive control inducers as summarized in Table 1. Due to the large number of treatment groups and chemicals examined, the ToxCast chemicals were divided into two groups (spanning two independent cultures of hepatocytes from separate donor preparations (Hu778: ToxCast plates 1 and 2; Hu776: ToxCast plates 3 and 4). Each preparation of human hepatocyte cultures was treated with respective vehicle control, medium only control, set of six positive controls/reference chemicals for the five hepatic receptor pathways, and a subset of eight of the ToxCast chemicals (indoxacarb, pyrithiobac-sodium, norflurazon, cyhalofop-butyl, methomyl, thiram, acetochlor, and propiconazole). These replicate data, coupled with internal replicates designed within the blinded ToxCast chemical library, provided additional data to evaluate interindividual differences between hepatocyte preparations and their potential impact on chemical profiles.Cell morphology and integrity were evaluated using phase-contrast microscopy as an indicator of hepatocyte cell health (Tyson & Green, 1987). Cultures for each treatment group (i.e., media, vehicle [0.2% DMSO], positive control inducers [multiple concentrations], and the ToxCast chemicals [multiple concentrations]) were observed and cell morphology was assessed relative to vehicle control cultures at each harvest time point (0, 6, 24, or 48 h). […] Images were evaluated at the conclusion of the study to assess changes in cell integrity and account for the effects of chemical exposure on uncharacteristic changes in concentration-dependent gene expression profiles. The results from these determinations of apparent cytotoxicity were annotated (yes/no) alongside the corresponding qNPA data for reference.At the conclusion of each treatment period, hepatocyte cultures (96-well) were washed with 1 volume of HBSS, lysed by addition of 25 ul ArrayPlate lysis buffer (HTG, Tucson, AZ), and 70 ul/well of Denaturation Oil, denatured by incubation at 95C for 10 min, and frozen at approximately -70C until analysis by nuclease protection assay (qNPA) (Roberts et al., 2007). For qNPA analysis, cell lysates were thawed at 50C for approximately 30 min, qNPA probes were added, and samples were incubated at 95C for 10 min to begin the detection process by denaturing the target RNA, dissociating the duplexes and secondary structure hybridization. At the conclusion of the hybridization period, S1 nuclease reagent was added to each sample to digest all nonprotected nucleotides at 50C for 60-90 min. […]
CCN(CC)c1nc(C)cc(OP(=S)(OC)OC)n1 was tested, and the AC50 was 3.97 µM (active).
For CCN(CC)C(=O)C(C)Oc1cccc2ccccc12 (stereo not given), the AC50 was 8.79 µM (active).
CC1(C)C(C(=O)OC(C#N)c2cccc(Oc3ccccc3)c2)C1(C)C (stereo not given) was tested, and the AC50 was 20 µM (active).
With COc1ccc(-c2ccccc2)cc1NNC(=O)OC(C)C the AC50 was 0.255 µM (active).
With CS(=O)(=O)c1cc(C(F)(F)F)ccc1C(=O)c1cnoc1C1CC1 the outcome was “inactive”.
Cc1ccc(N=CN(C)C=Nc2ccc(C)cc2C)c(C)c1 was tested, and the outcome was “inactive”.
In the case of CSC(=O)c1c(C(F)F)nc(C(F)(F)F)c(C(=O)SC)c1CC(C)C, the AC50 is reported as 5.33 µM (active).
With COC(=O)N(C(=O)N1CO[C@@]2(C(=O)OC)Cc3cc(Cl)ccc3C2=N1)c1ccc(OC(F)(F)F)cc1 the AC50 was 1.28 µM (active).
CC(C)Oc1cccc(NC(=O)c2ccccc2C(F)(F)F)c1 was tested, and the AC50 was 20 µM (active).
In the case of COP(=O)(OC)O/C(C)=C/C(=O)N(C)C, the outcome is reported as “inactive”.
For Cc1cc(C)nc(Nc2ccccc2)n1, the AC50 was 5.77 µM (active).
For CC1(C)C(C=C(Cl)Cl)C1C(=O)OC(C#N)c1cccc(Oc2ccccc2)c1 (stereo not given), the AC50 was 11 µM (active).
Cn1c(-c2ccccc2)cc(-c2ccccc2)[n+]1C was tested, and the AC50 was 0.141 µM (active).
In the case of CCCCC(O)(Cn1cncn1)c1ccc(Cl)cc1Cl (stereo not given), the AC50 is reported as 1.9 µM (active).
In the case of COP(=S)(OC)SCn1nnc2ccccc2c1=O, the AC50 is reported as 2.27 µM (active).
With CC(C)Nc1nc(Cl)nc(NC(C)C)n1 the AC50 was 7.72 µM (active).
With Cc1c(COC(=O)[C@@H]2[C@H](/C=C(\Cl)C(F)(F)F)C2(C)C)cccc1-c1ccccc1 the AC50 was 32.2 µM (active).
For Clc1nc(Cl)nc(Nc2ccccc2Cl)n1, the outcome was “inactive”.
With CC(C)NC(=O)N1CC(=O)N(c2cc(Cl)cc(Cl)c2)C1=O the AC50 was 15.7 µM (active).
For CC(C)N1C(=O)N(c2ccccc2)CSC1=NC(C)(C)C, the outcome was “inactive”.
With Nc1c(Cl)c(Cl)nc(C(=O)O)c1Cl the AC50 was 20 µM (active).
CCNC(=O)NC(=O)C(C#N)=NOC was tested, and the outcome was “inactive”.
O=C(Nc1ccccc1-c1ccc(Cl)cc1)c1cccnc1Cl was tested, and the AC50 was 6.74 µM (active).
For CCOc1cc(C(C)(C)C)ccc1C1COC(c2c(F)cccc2F)=N1 (stereo not given), the AC50 was 15.7 µM (active).
CCOP(=O)(OCC)Oc1nc(Cl)c(Cl)cc1Cl was tested, and the AC50 was 3.42 µM (active).
CN=C=S was tested, and the outcome was “inactive”.
C=C(C)CN(CC)c1c([N+](=O)[O-])cc(C(F)(F)F)cc1[N+](=O)[O-] was tested, and the outcome was “inactive”.
With CCNP(=S)(OC)O/C(C)=C/C(=O)OC(C)C (stereo not given) the AC50 was 4.58 µM (active).
For CCCCC(C#N)(Cn1cncn1)c1ccc(Cl)cc1 (stereo not given), the AC50 was 20 µM (active).
With COc1cc(Cl)c(OC)cc1Cl the outcome was “inactive”.
With Cc1cnc(C2=NC(C)(C(C)C)C(=O)N2)c(C(=O)O)c1 (stereo not given) the outcome was “inactive”.
For CCC(C)n1c(=O)[nH]c(C)c(Br)c1=O (stereo not given), the AC50 was 7.45 µM (active).
For CCOc1nc(C(Cl)(Cl)Cl)ns1, the outcome was “inactive”.
With Cc1nc(N(C)C)nc(OC(=O)N(C)C)c1C the AC50 was 3.66 µM (active).
For CC1(C)CON(Cc2ccccc2Cl)C1=O, the outcome was “inactive”.
In the case of N#Cc1c[nH]cc1-c1cccc2c1OC(F)(F)O2, the AC50 is reported as 1.56 µM (active).
COC(=O)NC(=S)Nc1ccccc1NC(=S)NC(=O)OC was tested, and the AC50 was 12.2 µM (active).
With O=C1C2CC=CCC2C(=O)N1SC(Cl)(Cl)Cl (stereo not given) the outcome was “inactive”.
O=c1n(Cl)c(=O)n(Cl)c(=O)n1Cl was tested, and the AC50 was 3.33 µM (active).
In the case of CC(C)(C)C(=O)C(Oc1ccc(Cl)cc1)n1cncn1 (stereo not given), the AC50 is reported as 9.31 µM (active).
